Our source for the activation (% of full agonist control) and activation (% of partial agonist control) values is PubChem BioAssay AID504452 (The Scripps Research Institute Molecular Screening Center, 2011).

Activity calls are given as the source filed them. Rule as the data show it: active = activation above about 85%; inactive = the rest.

This experiment has as its target Peroxisome proliferator-activated receptor gamma (Homo sapiens) (UniProt P37231). The experiment is described as follows: PPARg partial agonist activation, primary screen, cell-based, luciferase reporter, luminescence (AID 504452).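 Also: Cos-1 cells carrying PPARgamma and a response element luciferase reporter.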 The following applies: at 5 µM, stronger effect = higher value; activation (% of full agonist control): measured here: relative to full agonist control. For orientation: A reporter such as luciferase makes a cellular process visible.

Peroxisome proliferator-activated receptor gamma (Homo sapiens), sequence (P37231 whole entry, looked up): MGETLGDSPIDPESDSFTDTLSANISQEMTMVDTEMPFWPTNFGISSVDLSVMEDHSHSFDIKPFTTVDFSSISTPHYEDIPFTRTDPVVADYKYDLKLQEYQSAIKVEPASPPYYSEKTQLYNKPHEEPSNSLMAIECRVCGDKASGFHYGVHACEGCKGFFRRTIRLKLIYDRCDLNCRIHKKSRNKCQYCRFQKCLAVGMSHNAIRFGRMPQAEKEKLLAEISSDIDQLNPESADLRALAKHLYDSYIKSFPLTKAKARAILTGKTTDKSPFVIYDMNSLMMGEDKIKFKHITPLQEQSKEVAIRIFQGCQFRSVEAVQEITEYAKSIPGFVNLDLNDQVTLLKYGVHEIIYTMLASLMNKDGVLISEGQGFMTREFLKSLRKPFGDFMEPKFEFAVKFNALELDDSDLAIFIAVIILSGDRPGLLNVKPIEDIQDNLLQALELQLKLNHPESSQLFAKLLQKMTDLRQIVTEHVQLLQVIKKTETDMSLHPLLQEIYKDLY

Consider `O=C(O)c1ccc(N2C(=O)CC(SC(=Nc3ccccc3)Nc3ccccc3)C2=O)cc1` (centres undefined), for which the activation (% of full agonist control) was 38.3% and the activation (% of partial agonist control) was 84.7% (inactive).
With `CCOc1cccc(C2C(C(=O)c3ccco3)=C(O)C(=O)N2c2nnc(C)s2)c1` (centres undefined), the activation (% of full agonist control) worked out at 31.8% and the activation (% of partial agonist control) was 70.4% (inactive).
As to `COc1ccc(/C(O)=C2/C(=O)C(=O)N(Cc3ccco3)C2c2cccs2)cc1` (centres undefined), the activation (% of full agonist control) was found to be 32.1% and the activation (% of partial agonist control) was 71.1% (inactive).
Take `COc1ccc2nc(N3C(=O)C(O)=C(C(=O)c4ccco4)C3c3ccc(C)o3)sc2c1` (centres undefined): the activation (% of full agonist control) stood at 41.1% and the activation (% of partial agonist control) is 91.1% (active).
In the same order, the values of `O=C(CCCCCNC(=O)N1CCn2c1nc1ccccc12)N[C@@H](Cc1ccccc1)C(=O)O` are 32.6% and 72.2% (inactive).
In the same order, the values of `Cc1ccc(-c2nnc(Nc3ccc(O)cc3)c3ccccc23)cc1S(=O)(=O)NCCO` are 41.1% and 91% (active).
Consider `COC(=O)C1=CN(Cc2ccccc2)C=C(C(=O)OC)C1c1ccc(OC)c(OC)c1`, for which the activation (% of full agonist control) was 25.9% and the activation (% of partial agonist control) was 57.3% (inactive).
Consider `O=C(Cc1c(C(=O)O)[nH]c2ccccc12)Nc1ccc2c(c1)OCO2`, for which the activation (% of full agonist control) came out at 7.95% and the activation (% of partial agonist control) is 17.6% (inactive).
In the same order, the values of `O=c1c(S(=O)(=O)c2ccc(Cl)cc2)cn(Cc2ccccc2)c2ccc(F)cc12` are 38% and 84.1% (inactive).
On to `O=C(CC(C(=O)N1CCc2ccccc21)n1ccnc1)NCc1ccccc1` (centres undefined), for which the activation (% of full agonist control) worked out at 14.1% and the activation (% of partial agonist control) was 31.2% (inactive).
For `O=C(N[C@@H]1CCC(=O)N(CC[C@H](Oc2ccccc2)c2ccccc2)CC1)OCc1ccccc1`, the activation (% of full agonist control) was 28.1% and the activation (% of partial agonist control) was 62.1% (inactive).
In the same order, the values of `COc1ccc(N2C(=O)C(CN3CCN(C)CC3)C2c2ccccc2)cc1` (centres undefined) are 31.9% and 70.6% (inactive).
